Measured values from PubChem BioAssay (NCI).
This is part of a sample that, as a whole, favours compounds with a hit. Of some 83,000 tested, about 20% had one in any assay.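 Single-dose data. Exposure time 48 hours. Values below 10 considered active.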 A number with no mark means an inactive call. Calls of active or inactive are those of the source.

What was measured:
Experiment in all cases: NCI-60 one-dose screen, 48 h (100 = growth as untreated, 0 = no growth, -100 = all killed)
Details in all cases: 10 µM unless noted
SK-MEL-2 melanoma = system: SK-MEL-2 melanoma
EKVX NSCLC = system: EKVX NSCLC
UO-31 renal = system: UO-31 renal
ACHN renal = system: ACHN renal
CAKI-1 renal = system: CAKI-1 renal
CCRF-CEM leukemia = system: CCRF-CEM leukemia
MOLT-4 leukemia = system: MOLT-4 leukemia
SR leukemia = system: SR leukemia
RPMI-8226 leukemia = system: RPMI-8226 leukemia
OVCAR-8 ovarian = system: OVCAR-8 ovarian
OVCAR-5 ovarian = system: OVCAR-5 ovarian
OVCAR-4 ovarian = system: OVCAR-4 ovarian
SK-OV-3 ovarian = system: SK-OV-3 ovarian
IGROV1 ovarian = system: IGROV1 ovarian
OVCAR-3 ovarian = system: OVCAR-3 ovarian
HS 578T breast = system: HS 578T breast
NCI/ADR-RES ovarian = system: NCI/ADR-RES ovarian
TK-10 renal = system: TK-10 renal
A498 renal = system: A498 renal

Row | Compound | growth (SK-MEL-2 melanoma) | growth (EKVX NSCLC) | growth (UO-31 renal) | growth (ACHN renal) | growth (CAKI-1 renal) | growth (CCRF-CEM leukemia) | growth (MOLT-4 leukemia) | growth (SR leukemia) | growth (RPMI-8226 leukemia) | growth (OVCAR-8 ovarian) | growth (OVCAR-5 ovarian) | growth (OVCAR-4 ovarian) | growth (SK-OV-3 ovarian) | growth (IGROV1 ovarian) | growth (OVCAR-3 ovarian) | growth (HS 578T breast) | growth (NCI/ADR-RES ovarian) | growth (TK-10 renal) | growth (A498 renal)
1 | CC(=O)N1c2ccccc2NC2=C(C(=O)N(Cc3ccccc3)C2(C)C)C1c1ccco1 (configuration not stated) | 16.9% | 35.4% | 52.5% | 33.5% | 43% | 24.1% | 28.6% | 23.3% | 23.4% | 26.1% | 25.9% | 48.8% | 22.7% | 26.8% | -7.66% (active) | 10.7% | 82.9% |  | 
2 | Fc1ccc(C2CC(c3cccc(Nc4ccncc4)c3)=NN2c2ccccc2)cc1 (configuration not stated) | 90.2% | 90.1% | 62.8% |  | 48.1% | 32.4% | 5.35% (active) | 2.49% (active) | 1.2% (active) | 55.1% | 85.3% | 51.9% | 70.8% | 44% | 64% | 73.1% | 73% | 80.3% | 85.2%
3 | COc1ccc(C(O)c2cc3c(N)c(C(=O)Nc4cccc(Br)c4C)sc3nc2C)cc1 (configuration not stated) | 9.35% (active) | 37.7% | 33.5% | 29.1% | 41.1% | 16.4% | 23.1% | 1.86% (active) | 7.3% (active) | 17.4% | 39.6% | 47.4% | 30.8% | 24.8% | -14.4% (active) | 21.8% | 14.1% | 27% | -16.1% (active)
4 | COc1ccccc1/C=N/NC1=NC2C(N1)N(C)C(=O)N2C (configuration not stated) | 104% | 99.8% | 86.2% | 102% | 91.7% |  | 102% | 110% | 119% | 103% | 102% | 106% | 95.4% | 96.4% | 107% | 95.1% | 105% | 125% | 97.4%
5 | CS(=O)(=O)OCCN(CCOS(C)(=O)=O)c1ccc(/C=N/Nc2ccc([N+](=O)[O-])cc2[N+](=O)[O-])cc1 | 118% | 81.7% | 88.9% | 84.6% | 70.4% | 55.5% | 88.4% |  | 82.3% | 76.4% |  | 93.1% | 101% | 72% | 107% |  | 73% | 112% | 
6 | COc1ccc(-c2nc3sccn3c2/C=C/C(=O)c2cc(OC)c(OC)c(OC)c2)cc1 | 43.9% | 60% | 17.6% | 55.7% | 42.4% |  | 29.8% | 55.4% | -39.1% (active) | 49.9% | 103% | 54.7% | 68.5% |  | 53.7% | 71.1% | 47.5% | 82.7% | 84.9%
7 | COc1cc(COC(=O)CCCCC[P+](c2ccccc2)(c2ccccc2)c2ccccc2)c(OC)c2c1OCO2 | 68.4% | 73% | 91.4% | 98.5% | 72.7% |  | 93.3% | 0.217% (active) | -23.1% (active) | 64.4% |  | 41.2% | 76.6% | 28.6% | 48.7% | 70.8% | 104% | 75.6% | 52.5%
8 | CN1CCN(C(=O)OCc2nc3c(N4CCOCC4)nc(-c4ccccc4)nc3n2C)CC1 | -59.9% (active) | -76.7% (active) | -100% (active) |  | -93.5% (active) | -6.94% (active) | -6.95% (active) | 2.5% (active) | -28.7% (active) | 4.37% (active) | -86.1% (active) | -86.4% (active) | 61.5% | -96.3% (active) | -81.9% (active) | -22% (active) | -16.2% (active) | -70.1% (active) | 3.05% (active)
9 | COc1ccc(C2=NN(C(C)=O)C(c3cn(Cc4ccc(Cl)cc4)c4ccccc34)C2)cc1 (configuration not stated) | 91.1% | 58.4% | 53.4% |  | 52.2% | 70.7% | 67.8% | 66.2% | 50% | 78.3% | 79.6% | 70.1% | 90.1% | 77.5% | 78.1% | 75.9% | 75% |  | 72.9%
10 | O=C(Nc1ccc2cc3ccc(NC(=O)N4CCCCCC4)cc3nc2c1)N1CCCCCC1 | -69% (active) | -41% (active) | -85.4% (active) | -93.6% (active) | -64.7% (active) | 8.09% (active) | -21.2% (active) | 8.09% (active) | -36.8% (active) | -28.3% (active) | 4.88% (active) | -44.8% (active) | -36.7% (active) | -48.5% (active) | -69.2% (active) | -33.2% (active) | 36.7% | -62.3% (active) | 
11 | C[C@]12C[C@H]1CC[C@]1(C)[C@@H]2CC[C@@]23C[C@H](CC[C@H]21)[C@@](O)(CO)C3 | 104% | 74.8% | 84% | 107% | 85.9% | 86.4% | 96% | 63.3% | 95% | 102% | 92.9% | 110% | 113% | 104% | 111% | 99.6% | 97.7% | 100% | 92.9%
12 | N#Cc1cc(-c2nc3ccccc3s2)c(=O)n(NS(=O)(=O)c2ccc(Cl)cc2)c1N | 102% | 100% | 70.4% | 95.5% | 80.5% | 107% | 107% | 110% | 100% | 110% | 102% | 103% | 83.7% | 95.5% | 107% | 99.7% | 104% | 139% | 
13 | COc1ccc(/C=N/C2=C(C#N)C(c3ccccc3[N+](=O)[O-])c3ccc4ccccc4c3O2)cc1 (configuration not stated) | 92.8% | 72.1% | 64.8% | 90.8% | 68.3% | 106% | 89.5% | 89.4% | 90.3% | 95.1% | 105% | 91.5% | 101% | 54.6% | 77.4% | 95.3% | 95.8% | 182% | 
14 | Cc1[nH]n(C(=O)c2ccncc2)c(=O)c1N=Nc1ccc(F)c(Cl)c1 | 114% | 87.8% | 86.7% | 110% | 63.4% | 19.7% | 11.6% | 76.1% | 87.6% | 103% | 114% | 112% | 103% | 95.3% | 98.3% | 89.1% | 95.6% |  | 102%
